Bioassay records deposited in PubChem BioAssay by National Center for Advancing Translational Sciences (NCATS).
The entries come from a sample that favours hits as a whole.
Pf Dd2 growth: qHTS Primary assay for Inhibitors of Plasmodium falciparum Dd2 growth in vitro; P. falciparum Dd2 growth, SYBR Green, 72 h; Potency, µM (titrated, usually from 28.9 µM), without a hit: top-dose activity, negative = inhibition, hits mostly inhibitors; 120,000 tested, 4.3% active; AID 1347417, 2020; active means well fitted inhibition curve with a large enough effect;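 further: plate controls were DMSO vehicle for no effect and reference drug for full effect; nearly all actives have a fitted effect of over 65% in size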
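Readout: SYBR Green fluorescence, 485 nm excitation, 535 nm emission, after ~16 h lysis at 37C. Before that, Dd2-infected red cells (2.5% hematocrit) grew 72 h with compound, 29 uM top final concentration.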
* hit, by the source's call; [ ] = another dose, or the depositor's remark. Potency means the concentration at half of the fitted maximal effect.

How did Cc1ncc(CN2CCC(C(=O)Nc3cccc(-c4cc5ccccc5[nH]4)c3)CC2)cn1 do in these assays?
Pf Dd2 growth: 8.9µM*

Results for CCN(CC)Cc1cnc2c(C(=O)N(C)Cc3ccccc3C)cnn2c1 ?
Pf Dd2 growth: -3%

How did Cc1ccc(C2=NC3(CCN(C(=O)Cc4ccccc4Cl)CC3)ON2)cc1 do in these assays?
Pf Dd2 growth: 11µM*

Results for Cc1ccccc1Oc1ncccc1CNCc1cc2c(cc1Cl)OCO2 ?
Pf Dd2 growth: inactive

What do the screens show for `CC(C)CNC(=O)C1CCc2ncc(-c3ccsc3)n2C1` (stereo not given)?
Pf Dd2 growth: inactive

What do the screens show for `Cc1cc(NC(=O)N2CCCC(Cn3c(C)nc4cccnc43)C2)ccc1Br` (stereo not given)?
Pf Dd2 growth: -18%

Results for CC(C)OCCCNC(=O)c1ccc2c(c1)N(S(C)(=O)=O)CC2 ?
Pf Dd2 growth: inactive

What do the screens show for `N#Cc1cccc(NC(=O)Nc2ccc(=O)n3c2[C@@H]2C[C@@H](CN(C(=O)COc4ccccc4)C2)C3)c1`?
Pf Dd2 growth: -8%

Results for O=C1N[C@@H]2CCN(C(=O)c3ccc(C(F)(F)F)cc3)[C@@H]2C(=O)N1c1ccc(F)cc1 ?
Pf Dd2 growth: -21%[44.1 µM]

Results for COc1ccc(-c2cn(C)c(=O)n3cc(CN4CC[S+](=O)([O-])CC4)nc23)cc1OC ?
Pf Dd2 growth: inactive

How did CS(=O)(=O)c1ncc(N(Cc2ccco2)Cc2ccco2)c(C(=O)Nc2ccccc2Br)n1 do in these assays?
Pf Dd2 growth: -19%

How did Cc1cnc(NC(=O)c2ccc3c(c2)OCCN(Cc2ncccn2)C3)s1 do in these assays?
Pf Dd2 growth: inactive

What do the screens show for `COCCCNC(=O)c1ccc(CSc2nc3cccnc3n2Cc2ccc(OC)cc2)cc1`?
Pf Dd2 growth: -15%

How did CCCCN(CC)CCCNC(=O)Cn1ncc2c3ccccc3n(C)c2c1=O do in these assays?
Pf Dd2 growth: inactive

What do the screens show for `O=C(c1ccc2c(c1)OCO2)N1C[C@@H]2C[C@H](C1)c1ccc(-c3cccc(C(F)(F)F)c3)c(=O)n1C2`?
Pf Dd2 growth: -16%

What do the screens show for `COc1cc2c(cc1OC)CN(C1CCCN(Cc3c(O)cccc3OC)C1)CC2` (stereo not given)?
Pf Dd2 growth: 10µM*

What do the screens show for `COc1ccc(-c2cc3c(ccn3C)c(C(=O)NCCC(N)=O)n2)cc1OC`?
Pf Dd2 growth: -9%[44.1 µM]

What do the screens show for `O=C(Cn1ncc2c3ccccc3n(Cc3ccc(F)cc3)c2c1=O)NCCC1=CCCCC1`?
Pf Dd2 growth: 43%[0.594 µM]

Results for O=C(c1cccnc1)N1C[C@@H]2OCC(=O)N(Cc3ccncc3)[C@@H]2C1 ?
Pf Dd2 growth: 20%[44.1 µM]

Results for CCCC(=O)N1Cc2ccccc2CC2(CCCN2Cc2ccncc2)C1 (stereo not given) ?
Pf Dd2 growth: 8.9µM*

How did COc1ccccc1N1CCN(CC(O)COc2cc(C)cc(C)c2)CC1 (stereo not given) do in these assays?
Pf Dd2 growth: 42%

What do the screens show for `COc1ccc(-c2onc(C)c2C)cc1S(=O)(=O)NCC1CCN(Cc2cc(C)ccc2C)CC1`?
Pf Dd2 growth: 11µM*

What do the screens show for `COc1ccc(C(=O)NC[C@H]2C[C@@H]3CCN2C[C@@H]3c2cc(-c3ccc(F)cc3)nn2C)cc1`?
Pf Dd2 growth: inactive

What do the screens show for `Cn1c(N2CCN(C(=O)Cn3nc4c(cc3=O)CCCCC4)CC2)nc2ccccc21`?
Pf Dd2 growth: -18%

How did COC[C@@H]1CN(S(=O)(=O)c2cccc(OC)c2)C[C@H]1C(N)=O do in these assays?
Pf Dd2 growth: 4%

How did O=C(c1ccccc1F)N1CCCN(c2nc3ncccc3o2)CC1 do in these assays?
Pf Dd2 growth: inactive

How did O=C(Cn1ncc2c3ccccc3n(Cc3ccc(F)cc3)c2c1=O)NCCCN1CCCCC1 do in these assays?
Pf Dd2 growth: 5µM*

How did Cc1ccc(C#N)c(-c2cc(NCc3cccnc3)nc3[nH]ccc23)n1 do in these assays?
Pf Dd2 growth: -24%

How did Cc1ccc(NC(=O)Cn2nc3n(c2=O)CCCCC3)cc1 do in these assays?
Pf Dd2 growth: 21%

Results for CN1CCN(c2ccc3ncc(Nc4ccccc4F)n3n2)CC1 ?
Pf Dd2 growth: -1%[44.1 µM]

What do the screens show for `CO[C@H]1[C@H](NC(=O)CCOc2ccccc2)c2ccccc2C12CCNCC2`?
Pf Dd2 growth: -8%

Results for CCOC(=O)c1c(C)sc(-c2c(-c3cc(C)ccc3C)[nH]c3c2c(=O)n(C)c(=O)n3C)c1O ?
Pf Dd2 growth: 10µM*

Results for O=C1NCCCCCCN(C(=O)c2ccsc2)[C@H]2C[C@H](c3nc(-c4cnccn4)no3)C[C@@H]12 ?
Pf Dd2 growth: -8%

How did O=C(Nc1ccccc1F)C1c2ccccc2C(=O)N(Cc2ccccc2)C12CCCC2 (stereo not given) do in these assays?
Pf Dd2 growth: 11µM*

Results for COCCCNS(=O)(=O)c1cc(-c2onc(C)c2C)ccc1OC ?
Pf Dd2 growth: -7%

Results for COc1ccc(-c2cn3c(n2)N(C(=O)Cn2ccnc2)CCC3)cc1 ?
Pf Dd2 growth: 6%

How did O=C(C1CCC1)N1CC[C@H]2COC(=O)N2c2ccccc2C1 do in these assays?
Pf Dd2 growth: 6%[44.1 µM]

How did Cc1nc2c(NC(=O)Nc3cccc(C(F)(F)F)c3)cccn2n1 do in these assays?
Pf Dd2 growth: inactive

What do the screens show for `CCn1nccc1C(=O)N1CCCC(c2noc(COc3ccccc3F)n2)C1` (stereo not given)?
Pf Dd2 growth: 2%

What do the screens show for `CN(C)C(=O)c1cc2c(s1)CCC(C(=O)N1CCN(c3cccc(Cl)c3)CC1)C2` (stereo not given)?
Pf Dd2 growth: 5µM*

Results for Cc1c(C(=O)O)sc2ncnc(NCC3(O)CCCCC3)c12 ?
Pf Dd2 growth: 1%

What do the screens show for `Cc1ccc(C)c(N2CCN(C(=O)CCC(=O)Nc3ccc4nc(N5CCCCC5)cc(C)c4c3)CC2)c1`?
Pf Dd2 growth: inactive

How did O=C1Nc2ccccc2CC12CCN2Cc1ccc(C(F)(F)F)cc1 (stereo not given) do in these assays?
Pf Dd2 growth: inactive

How did CCOCCCn1c(=N)c(S(=O)(=O)c2ccc(C)cc2)cc2c(=O)n3cccc(C)c3nc21 do in these assays?
Pf Dd2 growth: -6%

How did N#Cc1ccc(C(=O)N2CCCCCCNC(=O)[C@@H]3C[C@@H](c4nc(-c5cnccn5)no4)C[C@@H]32)cc1 do in these assays?
Pf Dd2 growth: inactive

Results for COCc1cc(C)nc2c1C(=O)NC(c1ccc(Br)cc1)N2Cc1ccccc1 (stereo not given) ?
Pf Dd2 growth: 10µM*

Results for CCOc1cc(CNc2ccc(C(=O)O)cc2)ccc1OCc1ccccc1 ?
Pf Dd2 growth: 6%

How did COc1ccc(O)c(CN2CCC(CO)(Cc3ccccc3Cl)CC2)c1 do in these assays?
Pf Dd2 growth: 8.9µM*

What do the screens show for `CN(C)CCNc1cc(-c2ccc3ccccc3n2)c2cc[nH]c2n1`?
Pf Dd2 growth: 13µM*

How did O=C(N[C@H]1CCN2C(=O)N(c3cccc4nsnc34)C(=O)[C@@H]2C1)c1ccnc(Cl)c1 do in these assays?
Pf Dd2 growth: inactive

How did COc1ccc(-n2nc(C3CCCN(Cc4cccc5ccccc45)C3)[nH]c2=O)cc1 (stereo not given) do in these assays?
Pf Dd2 growth: -18%

Results for CS(=O)(=O)N1CCCC(C(=O)Nc2ccc(F)cc2F)CCNC(=O)CC1 (stereo not given) ?
Pf Dd2 growth: 8%

What do the screens show for `CO[C@H]1COCCN(C(=O)c2cccc(F)c2)C1`?
Pf Dd2 growth: 13%[44.1 µM]

Results for CN(C)c1ccc(C(=O)N2CCC3(CC2)N=C(c2cccc(Br)c2)NO3)cc1 ?
Pf Dd2 growth: 37%

What do the screens show for `CCOC(=O)C1=C(C)N=C2SC=C(CC(=O)Nc3ccc(OC)cc3)N2C1c1cccc(OC)c1` (stereo not given)?
Pf Dd2 growth: -11%
